A selection: hits, their analogues and other compounds. The true share with any hit is near 2.9%.
KDM5B inhibitor – Primary screen for KDM5B Histone Demethylases FDH-coupled qHTS. Potency, µM (titrated, usually from 57.7 µM), usual class: inhibitors. AID 1347165, 2019. Lysine-specific demethylase 5B (Homo sapiens), Q9UGL1. KDM5B demethylase, FDH-coupled NADH fluorescence (FDH is formaldehyde dehydrogenase). hit rate 2.6% among 220,000; further: potency means the concentration at half of the fitted maximal effect; 0% is about no effect; nearly all actives have a fitted effect of over 70% in size
Target sequence (Q9UGL1 whole entry, looked up): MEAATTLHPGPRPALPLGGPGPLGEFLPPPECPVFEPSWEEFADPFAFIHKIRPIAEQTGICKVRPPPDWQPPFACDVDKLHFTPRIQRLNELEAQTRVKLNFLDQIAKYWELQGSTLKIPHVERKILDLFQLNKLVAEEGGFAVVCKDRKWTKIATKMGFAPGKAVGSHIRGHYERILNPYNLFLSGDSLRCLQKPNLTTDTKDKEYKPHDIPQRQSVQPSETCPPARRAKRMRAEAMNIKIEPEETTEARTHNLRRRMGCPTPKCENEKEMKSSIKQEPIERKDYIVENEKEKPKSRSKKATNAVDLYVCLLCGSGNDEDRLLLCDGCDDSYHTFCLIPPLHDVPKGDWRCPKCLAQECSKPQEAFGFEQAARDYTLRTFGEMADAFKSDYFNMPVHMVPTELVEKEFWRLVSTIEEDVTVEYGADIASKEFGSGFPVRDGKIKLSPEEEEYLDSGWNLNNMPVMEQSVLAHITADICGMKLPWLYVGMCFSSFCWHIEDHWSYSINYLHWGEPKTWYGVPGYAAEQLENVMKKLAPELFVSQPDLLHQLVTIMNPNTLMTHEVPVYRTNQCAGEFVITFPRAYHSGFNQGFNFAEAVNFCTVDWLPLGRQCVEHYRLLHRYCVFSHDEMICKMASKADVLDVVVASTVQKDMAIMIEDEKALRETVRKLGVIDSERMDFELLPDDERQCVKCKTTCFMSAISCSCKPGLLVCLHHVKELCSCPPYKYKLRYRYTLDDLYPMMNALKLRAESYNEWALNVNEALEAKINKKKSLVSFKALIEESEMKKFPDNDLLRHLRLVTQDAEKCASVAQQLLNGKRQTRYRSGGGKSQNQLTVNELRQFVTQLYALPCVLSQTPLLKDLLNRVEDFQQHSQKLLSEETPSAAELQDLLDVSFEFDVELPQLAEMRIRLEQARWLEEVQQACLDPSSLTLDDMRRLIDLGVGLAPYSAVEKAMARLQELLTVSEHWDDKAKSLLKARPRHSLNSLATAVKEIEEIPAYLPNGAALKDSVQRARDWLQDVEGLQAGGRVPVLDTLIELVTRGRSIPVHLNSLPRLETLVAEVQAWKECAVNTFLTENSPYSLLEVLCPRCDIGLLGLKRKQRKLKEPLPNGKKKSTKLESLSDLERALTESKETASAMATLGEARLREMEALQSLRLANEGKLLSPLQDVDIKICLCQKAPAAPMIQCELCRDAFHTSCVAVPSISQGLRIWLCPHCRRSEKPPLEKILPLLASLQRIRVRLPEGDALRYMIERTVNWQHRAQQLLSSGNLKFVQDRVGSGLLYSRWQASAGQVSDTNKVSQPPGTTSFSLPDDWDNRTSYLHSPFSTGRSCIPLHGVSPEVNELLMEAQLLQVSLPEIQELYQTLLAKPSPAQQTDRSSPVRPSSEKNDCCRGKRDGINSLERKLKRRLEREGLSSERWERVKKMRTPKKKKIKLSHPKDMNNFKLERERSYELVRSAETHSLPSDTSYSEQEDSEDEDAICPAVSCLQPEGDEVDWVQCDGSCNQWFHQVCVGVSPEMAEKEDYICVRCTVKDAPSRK
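Coupled FDH/NAD⁺ fluorescence readout. KDM5BΔAP 200 nM final; compound titration, 10 min RT preincubation; substrate mix 12.5 µM H3K4me3, 25 µM 2-OG, 50 µM Fe(II), 100 µM ascorbate, 0.25 mM NAD⁺, 0.25 U/mL FDH; ΔRFU over 30 min.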
SNCA expr inh – Primary qHTS assay for inhibitors of alpha-synuclein gene (SNCA) expression; hit rate 0.17% among 140,000; AID 1671194, 2021; Potency, µM (highest dose often 57.2 µM), for inactives: at the highest dose activity change, negative = inhibition, usual class: inhibitors; HEK-293 SNCA-luciferase knock-in, luminescence, 24 h;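 further: potency means the concentration at half of the fitted maximal effect; plate controls were DMSO cells for no effect and cell-free wells for full effect; nearly all actives have a fitted effect of over 45% in size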
SNCA viab count – GF-AFC viability counterscreen for inhibitors of alpha-synuclein gene (SNCA) expression; HEK-293-SNCA-luc viability, GF-AFC fluorescence, 24 h; Potency, µM (doses to about 57.1 µM), inactives show at the highest dose activity change, negative = cytotoxicity, usual class: cytotoxic; hit rate 0.12% among 150,000; AID 1671193, 2021;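 further: potency means the concentration at half of the fitted maximal effect; 0% = DMSO-treated cells and -100% = medium-only wells without cells; nearly all actives have a fitted effect of over 30% in size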
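Cytotoxicity counterscreen: after 24 h compound treatment of genome-edited SNCA-luciferase HEK-293 cells, live-cell protease substrate GF-AFC read by fluorescence after 30 min; activity scaled between DMSO (0%) and medium-only (-100%), curves Hill-fitted.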
IP6K1 inh – Primary qHTS assay for small molecule inhibitors of Inositol hexaphosphate kinase 1 (IP6K1) | Inositol hexakisphosphate kinase 1 (Homo sapiens), Q92551 | IP6K1 kinase, ADP-Glo luminescence, 2 h; stronger effect = lower value | activity change, % (series mostly up to about 58 µM) | hit rate 0.81% among 140,000 | AID 1645851, 2021; in the data active means activity change below about -25%; further: on the % scale 0 is the no-effect control and ±100 the full control effect
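ADP-Glo luminescence measures ADP made by human IP6K1 during a 2 h RT reaction with ATP/IP6 (mix at 1.3 mM/130 uM); top library doses 57.5 and 19.1 uM final.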
* = called active by the depositor; i = inactive; ? = inconclusive; . = not tested or not shown; [ ] = another dose, or the depositor's remark. Unless noted, the call rests on the fitted dose curve; in most records, active means well fitted curve in the direction sought with a large enough effect; inconclusive means small, poorly fitted or top-dose-only effect, or another doubt; inactive means no such curve, though single readings can be large; an effect the other way counts as inactive or inconclusive.

SMILES	KDM5B inhibitor	SNCA expr inh	SNCA viab count	IP6K1 inh
COc1cccc(N2CCN(C(=O)C3CCC(CNS(=O)(=O)c4ccc(Br)s4)CC3)CC2)c1 (centres undefined)	?	-19%	3%	-3
Cc1ccc(-c2ccc(N)nc2)c2cccnc12	25µM*	-19%	-13%	7
CCCCN(Cc1ccco1)C(=O)Cn1ncc2c([nH]c3ccccc32)c1=O	?	-20%	-17%	17
Cc1ccc(NC(=O)c2ccc(CN3CCN(C)CC3)cc2)cc1Nc1nc(-c2cccnc2)cs1	.	19%	-23%	.
O=C(c1ccccc1F)N1CCCC(c2nn(-c3ccc(Cl)cc3)c(=O)[nH]2)C1 (centres undefined)	i	?	-5%	3
O=C([C@@H]1C[C@H](Oc2cccnc2)CN1S(=O)(=O)c1ccc2c(c1)CCC2)N1CCCC1	i	2%	-16%	0
COCCCNC(=O)C1(C)CN(C)Cc2ccc(NCc3ccccc3)nc21 (centres undefined)	32µM*	-4%[87.6 µM]	-5%[87.6 µM]	11
O=C(NC1CCCC1)c1cc(C2CC2)nc2onc(C3CCNC3)c12 (centres undefined)	?	39%	3%	7
Cc1ccc(C(=O)N2CCCC(c3nn[nH]n3)C2)cn1 (centres undefined)	22µM*	4%	7%	-12
CS(=O)(=O)N1C[C@H]2CCN(C(=O)c3cccc4[nH]ccc34)C[C@H]21	18µM*	0%	1%[12.5 µM]	5
COc1ccc(NC(=O)C2CCN(c3cnccn3)CC2)cc1OC	i	.	.	.
COc1ccc(NC(=O)c2cc(NC(=O)C(C)C)cc3nc(C)ccc23)cc1	i	-12%	7%	13
COc1cccc(NC(=O)Cn2c(N3CCc4ccccc4C3)nc(C)cc2=O)c1	11µM*	?	?	9
COCCOc1cc(-c2noc([C@@H]3CCCN3C3CCN(C(C)=O)CC3)n2)ccn1	i	12%[87.6 µM]	-2%[87.6 µM]	-8
COc1ccc(NC(=O)C2(C)CN(C)Cc3ccc(NCc4ccccc4)nc32)cn1 (centres undefined)	32µM*	?	?	32
CCCN(CC1CCOC1)C(=O)c1ccc(Br)o1 (centres undefined)	i	?	2%	11
O=C(c1csnn1)N1CCc2onc(-c3cccc(F)c3)c2C1	i	77%	0%	-4
Cc1cccc(C)c1-c1nc(C(=O)NCc2cccnc2)n2ccccc12	25µM*	15%	0%	37
COCC1(C(=O)N2CCN(c3nccc(N)n3)CC(O)C2)CC1 (centres undefined)	i	-27%	3%	12
COCc1ccc2c(c1)c(OC(C)(C)C(=O)NC1CC1)nn2CCC(C)C	40µM*	-39%[87.6 µM]	-1%[87.6 µM]	-7
Cc1nn2c(N3CCC(O)C3)cc(-c3ccccc3)nc2c1C (centres undefined)	28µM*	32%	14%	16
O=C(OCc1ccccc1)N1CCC2(CC1)C(=NC1CCCCC1)NC(=O)N2c1cccnc1	28µM*	0%	-11%	2
CCc1ccc(CNC(=O)C2COc3ccc(OC)cc3C2)cc1 (centres undefined)	i	10%	6%	-1
COc1ccc(-c2cc3ccc(OCCN4CCN(CCO)CC4)cc3oc2=O)cc1OC	i	.	.	.
Cc1ccc(Nc2nc(N)c(C(=O)c3ccccc3Cl)s2)c(C)c1	i	.	.	.
SMILES	KDM5B inhibitor	SNCA expr inh	SNCA viab count	IP6K1 inh
COc1ccccc1C(=O)N[C@H]1[C@H](O)[C@H](O)C[C@@H]1c1ccc(N2CCOCC2)nc1	?	45%[87.6 µM]	-6%[87.6 µM]	-4
CN(C)c1ccc(-c2nnnn2[C@H]2CO[C@H]3[C@@H]2OC[C@H]3OCc2ccccc2)cc1	32µM*	4%[87.6 µM]	3%[87.6 µM]	-1
COCCNC(=O)c1cc(-c2ccc(OC)cc2)nc2c1c(C)nn2-c1ccccc1	?	271%	5%	-4
COc1ccc(-c2noc([C@@H]3CCCN3C(=O)CCc3ccccc3)n2)cc1OC	28µM*	49%	-23%	0
Cc1nc2scc(CC(=O)N3CCOCC3)n2c(=O)c1-c1cc(C)n(-c2ccc(C(C)C)cc2)n1	25µM*	-2%	-3%	5
CCOc1ccc(Cc2nc(-c3c(C)nc4ccccn34)cs2)cc1	.	.	12µM*	-1
C[C@@H]1CN(c2nc(-c3ccccc3)no2)CC[C@@]1(O)C1CCC1	i	14µM*	-11%	-11
Cc1cc(C)c(/C=C/c2onc(C)c2S(=O)(=O)N2CCC(C(=O)Nc3cccc(C)c3C)CC2)c(C)c1	i	13%	6%	-12
CCc1ccc(CNc2ncncc2-c2nc(-c3ccccc3)no2)cc1	28µM*	-1%	14%	-7
Cc1cc(-c2nccc3c(=O)cc(N(C)c4ccccc4)oc23)ccn1	?	7%[87.6 µM]	-8%[87.6 µM]	-13
CCCC(C(=O)Nc1nc2ccccc2s1)c1ccccc1 (centres undefined)	i	.	.	.
COCCNC(=O)c1ccc2c(c1)N(C)C(CC(=O)N1CCC(N)CC1)CO2 (centres undefined)	28µM*	-15%	7%	13
COc1ccc(Cl)cc1N(CC(=O)NCc1ccncc1)S(=O)(=O)c1ccc(C)cc1	i	.	.	.
Cc1c(-c2ccccc2F)[nH]c2ccc(CNC(=O)C3CCCN(C(N)=O)C3)cc12 (centres undefined)	28µM*	5%	-13%	26
COc1cncc(N2CC3(COCC(=O)N(Cc4cccc(OC(F)(F)F)c4)C3)C2)c1	28µM*	13%[87.6 µM]	-6%[87.6 µM]	4
CCNC(=O)C1CCCN(c2nnc(C)c3c(C)n(-c4ccc(C)cc4)nc23)C1 (centres undefined)	?	26%	?	1
N#Cc1ccc(C(=O)N2CCC(Cc3ccc(C(N)=O)cc3)CC2)cc1	i	7%	2%	-15
S=C(Nc1ccccc1)N[C@H]1CO[C@H]2[C@@H]1OC[C@@H]2Nc1nccc(-c2ccco2)n1	25µM*	-6%[87.6 µM]	-5%[87.6 µM]	4
CC(C)c1cc(C=O)c(O)c(C=O)c1	i	.	.	.
Cc1ncoc1C(=O)NCc1cc(Cl)cc2c(C)c(-c3ccccc3)[nH]c12	35µM*	-1%	-15%	2
COc1ccc(Cc2nnc3ccc(C(=O)NCc4cccc(OC)c4)cn23)cc1	.	-19%	2%	-4
Cc1cn2nc(C(=O)Nc3ccc4c(c3)OCCO4)cc2c(N2CCSCC2)n1	32µM*	-12%	-6%	12
O=C(Nc1ccccc1)c1nc2c(o1)CCN(Cc1ccc(F)c(Cl)c1)CC2	28µM*	76%[87.6 µM]	-29%[87.6 µM]	-12
COc1ccc2[nH]c3c(c2c1)CCNC31CCN(C(=O)COc2ccc(F)cc2)CC1	?	6%	-8%[12.5 µM]	11

Compound activity from PubChem BioAssay.
